Fewer than 10 of roughly 6,900 compounds were called active. Calls come from the whole dose curve; as a rule, active = well fitted curve in the direction sought with a large enough effect; inconclusive = small, poorly fitted or top-dose-only effect, or another doubt; inactive = no such curve, though single readings can be large or run the other way. These entries were drawn from the full list.
Target: Metallo-beta-lactamase type 2 (Klebsiella pneumoniae) (UniProt C7C422)
Test: qHTS to identify inhibitors of the New Delhi Metallo-beta-lactamase (NDM): primary screen against the NCATS Gemini Collection; note: % of control where 0% means no effect
Conditions: NDM-1 enzyme, meropenem hydrolysis, absorbance 300 nm; series mostly up to 38.4 µM; activity % (negative = inhibition): at the top concentration
From the text: Assay Submitter (PI): James Inglese Ph.D., Patricia Dranchak Ph.D., Mahesh Aitha Ph.D. Assay Development and Screening Technology Laboratory (ADST) National Center for Advancing Translational Sciences (NCATS), Rockville, MD National Institute of Health (NIH), Bethesda, Maryland The metallo-beta-lactamases (MBL) are a main antibiotic resistance mechanism evolved by bacteria. There is an urgent clinical need for MBL inhibitors to mitigate this growing threat. To support a machine-based learning study, qHTS has been used to experimentally test inhibitors identified by prediction tools.
PROTOCOL TABLE (as described by Inglese et al., 2007) SEQUENCE No. (e.g., 1, 2, 3, etc.); […] (e.g., enzyme, Incubation, Reagent, etc.); VALUE; DESCRIPTION 1; NDM-1; 4 uL of 3 nM enzyme [2 nM final] in 50 mM HEPES (pH 7.0), 1 uM […], 0.01% Tween20; Use BioRaptr to dispense into Aurora black, clear bottom low base 1536-well plates 2; Compounds; 23 nL; Use Pin Tool (Wako) to transfer DMSO control and library compounds in DMSO 3; Incubate; >30 min 4; Reagent; 2 uL of 150 uM meropenem [50 uM final] 5; Incubate; 30 min. 6; Detector; Absorbance at 300 nm (bandwidth = 5 nm, 25 flashes/well) on Tecan Infinity NOTES (numbers refer to sequence above) 1; Column 1 of each plate received assay buffer without enzyme and columns 2-48 received enzyme for a final assay concentration of 2 nM. 2; Control plate contained DMSO in columns 1, 2, 3, and 4. 3; Compound interaction with enzyme. 4; Meropenem substrate was prepared in the same assay buffer as step 1 for a final assay concentration of 50 uM and added to all wells across the assay plates. 5; Substrate interaction with enzyme, plateau phase of kinetics. 6; Default reader settings were applied for absorbance read at 300 nm, bandwidth = 5 nm, 25 flashes/well. References: Inglese J, Shamu CE, Guy RK. 2007. Reporting data from high-throughput screening of small-molecule libraries. Nat Chem Biol. doi:10.1038/nchembio0807-438 Yasgar A, Shinn P, Jadhav A, Auld D, Michael S, Zheng W, Austin CP, Inglese J, Simeonov A. 2008. Compound Management for Quantitative High-Throughput Screening. J Lab Autom 13:79 - 89. doi:10.1016/j.jala.2007.12.004

Sequence of Metallo-beta-lactamase type 2 (Klebsiella pneumoniae) (C7C422 whole entry, looked up): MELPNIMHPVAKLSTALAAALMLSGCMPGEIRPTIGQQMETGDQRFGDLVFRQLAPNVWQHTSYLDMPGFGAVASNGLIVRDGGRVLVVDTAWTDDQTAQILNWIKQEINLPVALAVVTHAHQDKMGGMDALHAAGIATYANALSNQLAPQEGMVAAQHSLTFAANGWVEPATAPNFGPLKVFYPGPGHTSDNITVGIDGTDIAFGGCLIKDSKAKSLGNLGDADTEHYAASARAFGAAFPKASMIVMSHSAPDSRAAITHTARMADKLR

SMILES | activity % (negative = inhibition)
CN1C(=O)[C@H]2CN(Cc3cn[nH]c3-c3cccs3)C[C@H]2C1=O | 1.58% (inactive)
CCOCCn1c(=O)[nH]c2cc(C(=O)NCCn3cnnc3)ccc21 | 3.21% (inactive)
Cn1cnnc1-c1nn(C)c2c1CNCC2 | 3.66% (inactive)
COc1ccc(-c2nc(N3CCOCC3)cc3c2CN(Cc2ccccc2)C3=O)cn1 | 2.36% [at 57.5 µM] (inactive)
O=C(c1ccc(Cl)cc1)N1CCN(Cc2ccccc2-c2cccnc2)CC1 | 11.2% (inactive)
CCOCCn1nc(C)cc1C(=O)N[C@H]1[C@H]2CCO[C@H]2[C@@H]1N(C)C | -0.113% (inactive)
CCn1c(CO)nnc1C1CC(NC(=O)c2[nH]c3ccc(OC)cc3c2C)C1 (configuration not stated) | 13.2% (inactive)
O=C(NCCCc1ccccc1F)[C@@]12CNC[C@@H]1CN(Cc1ccccc1)C2 | 2.98% (inactive)
CCCNc1ccc2nncn2n1 | -0.753% (inactive)
COc1cc(OC)cc(-c2onc(C)c2C(=O)NCc2ccccc2C)c1 | 0.744% (inactive)
CS(=O)(=O)NC[C@H]1Cn2ccnc2CO1 | -0.563% [at 77.1 µM] (inactive)
Cc1noc(C)c1[S+](=O)([O-])N1CCc2nc(-c3ccccc3)nc(-c3ccc(Cl)cc3)c2C1 | 6.08% (inactive)
Cc1ccc2nc(C(NC(=O)C3CCN(CC(N)=O)CC3)C(C)C)[nH]c2c1 (configuration not stated) | -0.481% (inactive)
COc1cc2c(cc1NS(C)(=O)=O)C(c1cccc3c1OCO3)CC(=O)N2 (configuration not stated) | 0.737% (inactive)
Cn1cc(-c2ccc3c(n2)CN(Cc2ccc(F)cc2)C(=O)CO3)cn1 | 8.04% [at 57.5 µM] (inactive)
Cc1nn(-c2ccccc2)c(C)c1Cc1nc(C(C)C)no1 | 10.3% (inactive)
Cn1cncc1C(=O)N1CCC2(CC1)CNC(C(=O)O)C2 (configuration not stated) | 43.9% (inactive)
COc1cccc(N2CCN(C(=O)c3noc(-c4ccc(C)cc4)n3)CC2)c1 | 4.04% (inactive)
CCc1c(C)nn(CCNC(=O)c2cc(S(N)(=O)=O)ccc2F)c1C | -0.662% (inactive)
COc1cc(F)ccc1-c1nc(-c2c(C)noc2C)cc2cc(C)oc12 | 27.1% [at 57.5 µM] (inactive)
COCCCN(CCC(=O)NCc1ccc2c(c1)OCO2)C(=O)c1cc(C)oc1C | -9.84% (inactive)
Cc1cnc(CCNS(=O)(=O)c2cccc(F)c2)n1C(C)C | 0.39% (inactive)
Cc1cccnc1NCCNC(=O)c1ccc(S(N)(=O)=O)cc1 | 13% (inactive)

SMILES | activity % (negative = inhibition)
CCCN1CCC2(CCN([S+](=O)([O-])c3cccs3)CC2)Oc2ccccc21 | -2.6% (inactive)
Cc1ccc(C(=O)N2CCCC2C(=O)N2CCCC2c2nc3ccncc3[nH]2)cc1 (configuration not stated) | 0.286% (inactive)
O=C(c1ccoc1)N1CCN(c2cc(C3CC3)ncn2)CC(O)C1 (configuration not stated) | 18.2% (inactive)
Cc1n[nH]c(C)c1CNC(=O)C1CCN(c2cn[nH]c(=O)c2)C1 (configuration not stated) | 10.8% (inactive)
COCCC1(NC(=O)C2CC2)CCN(C(=O)c2ccccn2)CC1 | 5.91% (inactive)
O=C1CC2(CCN(C(=O)c3ccccn3)C2)Nc2ccccc2N1 (configuration not stated) | -2.18% (inactive)
O=C1Cc2c(-c3ccccc3OCc3ccccc3)n[nH]c2CN1Cc1ccccn1 | 9.35% [at 57.5 µM] (inactive)
CCCc1ccc2oc(C(=O)N(C)CCC3CCCCO3)c(C)c2c1 (configuration not stated) | 4.21% (inactive)
O=C1NCCCc2[nH]c(-c3cnn(-c4ccc(F)cc4)c3)nc21 | 23% (inactive)
CCc1nc2c(c(-c3ccc(Cl)cc3)n1)CN(Cc1ccccn1)CC2 | 102% (inactive)
CCN1CCC(CC(=O)N2CCC(C3CCN(C(=O)NC)CC3)C2)CC1 (configuration not stated) | 26.7% (inactive)
CN(C)S(=O)(=O)N1CCc2nn(C)c(=O)n2CC1 | 10.1% (inactive)
CC(=O)c1ccc(NC(=O)N[C@H]2CCN3C(=O)[C@@H](Cc4ccccc4)NC(=O)[C@H]23)cc1 | 13.7% [at 57.5 µM] (inactive)
CCn1ccc(C(=O)N2CC(c3nc(CCOCC4CC4)no3)C2)n1 | -0.382% (inactive)
NC(=O)[C@@H](Cc1ccccc1)NC(=O)[C@@H]1C[C@@H](NS(=O)(=O)c2cccs2)CCN1C(=O)CSCC(=O)O | 0.756% (inactive)
COc1cccc(CCC(=O)N2CCC(OCC3CC3)C2)c1 (configuration not stated) | 22% (inactive)
CN1C(=O)CC[C@]2(C(=O)NCc3ccco3)CCCC[C@@H]12 | 73.1% (inactive)
Cc1cn2nnc(C(=O)N3CCC(C(=O)Nc4cccc(F)c4)CC3)c2c(=O)[nH]1 | -2.5% (inactive)
COc1ccc(CN(C)C2CCCN(CCc3ccccc3)C2)c(OC)c1OC (configuration not stated) | -2.17% (inactive)
CC(=O)N1CCC(OCCOc2ccccc2)CC1 | -7.31% (inactive)
CCOc1c(CN(C)C(=O)Cn2cccc(OC)c2=O)cccc1OC | 1.77% (inactive)
Oc1ccccc1CN1CC(CNc2cccnc2)C2(C1)CN(c1ccccc1)C2 (configuration not stated) | 28.9% [at 57.5 µM] (inactive)
O=C(CC1CCCC1)N1C[C@@H](CO)[C@@H]2Oc3ccc(Cl)cc3[C@@H]21 | 7.23% (inactive)

SMILES | activity % (negative = inhibition)
COC1CCOC2(CCN(C(=O)Cc3ccccc3)CC2)C1 (configuration not stated) | -13.9% (inactive)
CCc1ccc(S(=O)(=O)N2c3ccccc3CC2c2nnc(C3CCOCC3)o2)cc1 (configuration not stated) | 0.344% (inactive)
CC(C)(C)OC(=O)N1CC(NCc2cccc(F)c2F)C1 | 40% [at 57.5 µM] (inactive)
C1=C(c2nc(-c3ccncc3)cc3c2ccn3Cc2cccnc2)CCOC1 | 17.9% [at 57.5 µM] (inactive)
COC(=O)N1CCCCC1C(=O)N1CCC2(CC1)c1nc[nH]c1CCN2C (configuration not stated) | -2.82% (inactive)
O=C(N1CCCCCC1CN1CCOCC1)C1(c2ccccc2)CC1 (configuration not stated) | 12.4% (inactive)
CCC1CN(C(=O)c2ccc(NCc3cnn(CC)c3)nc2)CCN1C(C)C (configuration not stated) | 1.35% (inactive)
N#CC1CCN(C(=O)C2CCN(C(=O)c3ccc(-c4cncnc4)cc3)CC2)CC1 | -3.71% (inactive)
CC(C)C(=O)N1CCC(NCCOc2ccccc2Cl)CC1 | 12.6% (inactive)
CC(C)N(Cc1nccn1C)C(=O)CC(c1ccccc1)c1ccccc1F (configuration not stated) | 23% (inactive)
CCc1ccccc1NC(=O)N1C[C@@H](F)C[C@H]1C(=O)N1CCc2ccccc2C1 | 0.167% (inactive)
COCCOCc1nc(C2CCCN2C(=O)Nc2ccc(F)cc2F)no1 (configuration not stated) | -10% (inactive)
COc1ccc(NC(=O)[C@@H]2C[C@H](c3ccc(F)cc3)N(Cc3ccccc3Cl)C2)cn1 | 6.46% [at 57.5 µM] (inactive)
CN(C)C(=O)N1CCC2(CC1)CC(c1cccc(C(F)(F)F)c1)=NO2 | -0.151% (inactive)
COC1CCOC2(CCN(C(=O)CCc3nc4ccccc4s3)CC2)C1 (configuration not stated) | 18.8% (inactive)
Cc1cc(C)n(C2CCN(c3nccc(-c4ccccn4)n3)C2)n1 (configuration not stated) | 25.4% (inactive)
CN(C)Cc1nnc(C2CC(NC(=O)Cc3c[nH]c(=O)n(C)c3=O)C2)n1C (configuration not stated) | -2.57% (inactive)
O=C(C1CCCN1C(=O)Cc1ccc(F)cc1)N1CCC(N2CCOCC2=O)CC1 (configuration not stated) | 12.7% (inactive)
O=C1CCC(C(=O)N2CCSCC2)CN1CCc1cccc(F)c1 (configuration not stated) | 6.53% (inactive)
CCN(Cc1ccncc1)C(=O)c1coc(COc2cccc(C(F)(F)F)c2)n1 | 0.141% (inactive)
CCOC(=O)[C@H]1C[C@]2(CCCCNC2=O)N(C(=O)c2cccc(OC)c2)[C@H]1c1ccco1 | -4.71% (inactive)

Reference: PubChem BioAssay AID1794845 (National Center for Advancing Translational Sciences (NCATS), 2023)
